According to PubChem BioAssay (NCATS):
Results filed as inconclusive are left out. Calls of active or inactive are those of the source. The call rests on the fitted dose curve; in most records, active means well fitted cell-killing curve with a large enough effect; inconclusive means small, poorly fitted or top-dose-only effect, or effect the other way; inactive means flat fitted curve, though single readings scatter.

Assays:
Test in all cases: Primary qHTS to identify gynecologic anti-cancer compounds using libraries of approved drugs and bioactive compounds (AID 1345084); further: nearly all actives have a fitted effect of over 55% in size
Details in all cases: Gynecologic cancer cell panel viability, ATPlite luminescence, 48 h; series mostly up to 57.5 µM
OV90 = test system: OV90
How it was run: (§1)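 ATP-based viability (ATPlite), 1,000 cells/well, 16 h pre-incubation, 48 h compound at 37 C, 5% CO2, 15 min RT before read.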

PA-1 = test system: PA-1
How it was run: as §1

Tov-21-G = test system: Tov-21-G
How it was run: as §1

Tov112D = test system: Tov112D
How it was run: as §1
On the % scale 0 is the no-effect control and ±100 the full control effect.

COC1OC(=O)C2=C1C1(C)CCCC(C)(C)C1CC2O (configuration not stated)
inactive: Potency (OV90) | Potency (PA-1) | Potency (Tov-21-G) | Potency (Tov112D)

CC1(C)CC[C@]2(C(=O)O)CC[C@]3(C)C(=CCC4[C@@]5(C)CC[C@H](O[C@H]6O[C@H](C(=O)O)[C@@H](O)[C@H](O[C@@H]7O[C@H](CO)[C@H](O)[C@H](O)[C@H]7O)[C@H]6O)C(C)(C)C5CC[C@]43C)[C@@H]2C1 (some centres not stated)
inactive: activity change, negative = cytotoxicity (OV90) -6.58% [at 11.6 µM] | activity change, negative = cytotoxicity (PA-1) 2% [at 11.6 µM] | activity change, negative = cytotoxicity (Tov-21-G) 6.29% [at 11.6 µM] | activity change, negative = cytotoxicity (Tov112D) -0.0817% [at 11.6 µM]

COC(=O)[C@H](Cc1ccc([N+](=O)[O-])cc1)NC(=O)c1cccc2ccccc12
inactive: Potency (OV90) | Potency (PA-1) | Potency (Tov-21-G) | Potency (Tov112D)

Cc1cc(C(=O)N2Cc3cnn(C)c3Nc3ccccc32)ccc1CNC(=O)N1CCN(Cc2cc(O)cc(O)c2)CC1
inactive: Potency (OV90) | Potency (PA-1) | Potency (Tov-21-G) | Potency (Tov112D)

COc1cc(C2Oc3c(OC)cc(CCCO)cc3C2CO)ccc1O (configuration not stated)
inactive: Potency (OV90) | Potency (PA-1) | Potency (Tov-21-G) | Potency (Tov112D)

C=C1Cc2c(Cl)cc3[nH]c4c5c3c2[C@@]2(O)[C@@H]1C[C@@H]2C(C)(C)O[C@H]5C1CC[C@@]2(O)[C@@]35O[C@@H]3[C@H]3OC(C)(C)[C@H]3O[C@H]5CC[C@]2(C)[C@@]41C (some centres not stated)
inactive: Potency (OV90) | Potency (PA-1) | Potency (Tov-21-G) | Potency (Tov112D)

C/C=C(\C)C1C(C)=CC2CCC(OS(=O)(=O)O)C(C)C2C1/C=C/C=C/C(=O)O (configuration not stated)
inactive: Potency (OV90) | Potency (PA-1) | Potency (Tov-21-G) | Potency (Tov112D)

NC(=O)NCCCC(NC(=O)Cc1ccccc1)C(=O)O (configuration not stated)
inactive: Potency (OV90) | Potency (PA-1) | Potency (Tov-21-G) | Potency (Tov112D)
